GBA activity up: glucocerebrosidase activity enhancement; L444P Gaucher fibroblasts, 4-MU-glucoside fluorescence, 3 days; P04062; 0.44% of 30,000 active; activation, % at 10 µM; in the data active = activation above about 65%;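 note: 0% = vehicle wells and 100% = positive control wells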
An asterisk follows results filed as active. This excerpt belongs to a sample that is enriched for hits.

SMILES | GBA activity up
CC1CCN(CCCNC(=O)Cc2c(C(=O)O)n(C)c3ccccc23)CC1 | -25
COc1ccc(CCNC(=O)c2c(O)c3c([nH]c2=O)CCCC3)cc1 | 2
Cn1c(=O)c2c(nc(CN3CCOCC3)n2CCCO)n(C)c1=O | -19
Cc1ccc2c(c1)N(Cc1ccncc1)C(=O)C(C)O2 (configuration not stated) | 29
O=C(CCNS(=O)(=O)c1cccc2nsnc12)NC1CCN(Cc2ccccc2)CC1 | 86*
O=C(O)CN1C(=O)C2(OCCCO2)c2ccccc21 | 4
COc1cccc(NC(=O)C2C3C=CC4(O3)C2C(=O)N(C(C)C)C4C(=O)NC2CCCCC2C)c1 (configuration not stated) | 68*
O=C(CCN1CCN(CCC(=O)c2ccccc2)CC1)c1ccccc1 | 18
CCc1nnc2n1N=C(c1ccc(-c3cc(Cl)ccc3Cl)o1)CS2 | -14
Clc1ccc(C2=Nn3c(nnc3-c3cccnc3)SC2)s1 | -14
CC1(C)CC(=O)C2=C(C1)OC(N)=C(C#N)C21CCN(Cc2ccccc2)CC1 | -1
Nn1c(COc2cccc(Br)c2)nnc1SCC(=O)N1CCc2ccccc2C1 | 1
Cc1cccn2c(=O)c(C=Nc3ccc(Cl)cc3)c(NCCO)nc12 | 68*
Cc1ccc2c(c1)C1OCCC1C1N2C(=O)C2C(C(=O)O)C3C=CC21O3 (configuration not stated) | -46
CCCc1cc(=O)[nH]c(Nc2ccc(OC)c(Cl)c2)n1 | -25
O=C(CSc1ccc2nnc(-c3cccnc3)n2n1)NCc1ccc2c(c1)OCO2 | -11

High-throughput results from PubChem BioAssay.
